Screening results deposited in PubChem BioAssay by National Center for Advancing Translational Sciences (NCATS).
Sm TGR inh – inhibitors of Schistosoma mansoni thioredoxin glutathione reductase | Q962Y6 | Potency, µM (titrated, usually from 114 µM), hits mostly inhibitors | 360,000 compounds, 3% hits | purified TGR, DTNB reduction, TNB absorbance 405 nm; active = well fitted inhibition curve with a large enough effect; inconclusive = small, poorly fitted or top-dose-only effect; inactive = no such curve, though single readings can be large or run the other way; also: nearly all actives have a fitted effect of over 60% in size
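TGR 20 nM + NADPH 100 uM (dispensed conc.), cpd preinc 15 min RT; start with NADPH (500 uM addition) then DTNB (15 mM addition). Kinetic TNB absorbance, 405 nm filter. Four-parameter Hill fit across titration.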
SARS PLpro yeast – blocks SARS-CoV papain-like protease in a yeast assay. S. cerevisiae expressing SARS-CoV PLpro, growth rescue. Potency, µM (doses to about 32.9 µM), hits mostly activators. 330,000 compounds, 0.19% hits. AID 485353; calls by dose curve; also: nearly all actives have a fitted effect of over 55% in size
Numbers stand for hits; [ ] = dose if it differs, or a comment. Sampled rows, rich in hits. Any-hit rate of the full collection: about 3%.

How did Cc1ccc(/C=C/C(=O)NCCc2ccccc2)o1 do in these assays?
Sm TGR inh: 3.2µM; SARS PLpro yeast: inactive

What do the screens show for `O=C(/C=C/c1ccccc1)N1CCC[C@H]1CO`?
Sm TGR inh: inactive; SARS PLpro yeast: inactive

Results for COc1ccc(OC)c(CCNC(=O)c2ccc3c(c2)c(C)c(C)n3Cc2ccccc2)c1 ?
Sm TGR inh: inactive

Results for CCc1cccc(NC(=O)CSc2nc3ccsc3c(=O)n2CC)c1 ?
Sm TGR inh: inactive

What do the screens show for `O=C1NC(=O)N(Cc2ccccc2Cl)C(=O)/C1=C/N1CCOCC1`?
Sm TGR inh: 3.5µM; SARS PLpro yeast: inactive

How did CCOC(=O)c1ccc(-n2c(CN3CCN(CCO)CC3)nc3ccc([N+](=O)[O-])cc3c2=O)cc1 do in these assays?
Sm TGR inh: 35µM; SARS PLpro yeast: inactive

Results for O=c1oc2ccccc2c2c1C1O[C@](c3ccsc3)(Cc3ccccc31)O2 ?
Sm TGR inh: 11µM; SARS PLpro yeast: inactive[6.58 µM]

What do the screens show for `Cn1c(=O)c(=O)n(C)c2cc(NC(=O)c3cccc(F)c3)c(Cl)cc21`?
Sm TGR inh: inactive

Results for COc1ccc(-c2nc3scc(CCNS(=O)(=O)c4c(C)noc4C)n3n2)cc1OC ?
Sm TGR inh: inactive

How did Cc1ccc(C(C)C)c(OCc2ccc(C(=O)N/N=C/c3ccc(C(=O)O)cc3)cc2)c1 do in these assays?
Sm TGR inh: inactive; SARS PLpro yeast: inactive

Results for Cc1cc(=O)oc2cc(OCC(=O)N3CCN(C(C)c4ccccc4)CC3)c(Cl)cc12 (centres undefined) ?
Sm TGR inh: inactive; SARS PLpro yeast: inactive

How did O=C(O)c1cccc(-n2cccc2/C=C2\NC(=O)N(Cc3ccc(F)cc3)C2=O)c1 do in these assays?
SARS PLpro yeast: inactive

What do the screens show for `CCOC(=O)C1CCN(Cc2ccccc2C(F)(F)F)CC1`?
Sm TGR inh: inactive; SARS PLpro yeast: inactive

What do the screens show for `Oc1ccc(Cl)cc1C1=Nc2ccccc2N=C(c2ccccc2)C1`?
Sm TGR inh: inactive

What do the screens show for `COc1ccc(N(C(=O)Cc2cccs2)C(C(=O)NC2CCCC2)c2ccncc2)cc1OC` (centres undefined)?
Sm TGR inh: inactive; SARS PLpro yeast: inactive

How did CCOC(=O)c1cc(-c2ccc(C)cc2)n(CCC(=O)Nc2ccc(OC)c(OC)c2)c1C do in these assays?
Sm TGR inh: inactive

Results for Cc1ccc(CN2C(=O)N/C(=C/c3ccc(-c4ccc(C(=O)O)cc4)o3)C2=O)cc1 ?
Sm TGR inh: inconclusive; SARS PLpro yeast: inactive

Results for Cc1nc2ccccc2n2c(O)c(CC(=O)O)cc12 ?
Sm TGR inh: 35µM; SARS PLpro yeast: inactive

Results for O=C1CC(N2CCN(c3ccc(F)cc3)CC2)C(=O)N1Cc1cccs1 (centres undefined) ?
Sm TGR inh: inconclusive; SARS PLpro yeast: inactive

What do the screens show for `O=C(O)c1cccc2c1C(=O)c1ccc(-c3ccc(F)cc3OCc3ccccc3)cc1S2(=O)=O`?
Sm TGR inh: 31.6µM; SARS PLpro yeast: inactive

Results for CCOC(=O)[C@H]1[C@H]2COc3ccc(C)cc3[C@@H]2N2C(=O)CN(Cc3ccco3)C(=O)[C@@]12C ?
Sm TGR inh: 14µM; SARS PLpro yeast: inactive

What do the screens show for `CCc1ccccc1NC(=O)CN1C(=O)CCc2cc(S(=O)(=O)N3CCCCC3)ccc21`?
Sm TGR inh: inactive

How did COc1ccc(CCNC2=C(Cl)C(=O)N(CCc3ccccc3)C2=O)cc1OC do in these assays?
Sm TGR inh: inactive; SARS PLpro yeast: inactive

Results for Cc1ccc(-n2c(=O)c3oc4ccccc4c3n(CC(=O)Nc3ccccc3)c2=O)cc1C ?
Sm TGR inh: inactive

How did CCN(Cc1ccc(OC)cc1)c1ccc(-c2nc(-c3ccncc3)no2)cc1[N+](=O)[O-] do in these assays?
Sm TGR inh: inactive

What do the screens show for `COc1cc(NC(=O)c2ccc(-c3nc(COc4ccccc4)c(C)o3)cc2)cc(OC)c1`?
Sm TGR inh: inactive

What do the screens show for `Cc1nonc1OCCCNc1ccc([N+](=O)[O-])cc1Cl`?
Sm TGR inh: inactive; SARS PLpro yeast: inactive

What do the screens show for `CCc1nn(CC(=O)Nc2c(C)cc(C)cc2C)c(=O)c2cc3sccc3n12`?
Sm TGR inh: inactive

How did CCCCC(=O)Nc1nnc(S(=O)(=O)N(CC)c2cc(C)cc(C)c2)s1 do in these assays?
Sm TGR inh: inactive

What do the screens show for `COCCNC(=O)Cn1cnc2c(cnn2-c2ccc(OC)cc2)c1=O`?
Sm TGR inh: inactive; SARS PLpro yeast: inactive

What do the screens show for `Cc1ccc([C@@H]2C[C@H]3CN(Cc4cccc(Cl)c4)C(=O)[C@]34CCCN24)o1`?
Sm TGR inh: inconclusive; SARS PLpro yeast: inactive

Results for COCC(=O)N(CCc1ccc(OC)c(OC)c1)Cc1cc2cc(C)ccc2nc1Cl ?
Sm TGR inh: inactive; SARS PLpro yeast: inactive

How did COc1ccc(Cl)cc1NC(=O)c1c(NCc2cccs2)sc2c1CCC(C)C2 (centres undefined) do in these assays?
Sm TGR inh: inactive

What do the screens show for `Cc1ccc2c(c1)NC(=O)C(CC(=O)NCCCN1CCCC1=O)O2` (centres undefined)?
Sm TGR inh: inactive; SARS PLpro yeast: inactive

Results for Cn1c(Oc2ccc(Cl)cc2)nc2c1c(=O)n(Cc1ccc(F)cc1)c(=O)n2C ?
Sm TGR inh: inactive

What do the screens show for `CC[C@@]1(c2cccc(C)c2)C(=O)N(C(=O)OC)N1C(=O)OC`?
Sm TGR inh: 1.58µM; SARS PLpro yeast: inactive

How did O=C(c1ccccc1F)N1c2nc(-c3ccco3)nn2C2(CCCCC2)[C@@H]2CCCC[C@@H]21 do in these assays?
Sm TGR inh: 10µM

What do the screens show for `N/C(Cc1cccc2ccccc12)=N\OC(=O)c1ccc(Br)o1`?
Sm TGR inh: 44.7µM; SARS PLpro yeast: inactive

Results for COc1ccc(-c2nc(CS(=O)CC(=O)NC3CCCC3)c(C)o2)cc1OC (centres undefined) ?
Sm TGR inh: 20µM; SARS PLpro yeast: inactive

How did Cc1ccccc1NC1c2ccccc2C(=O)N1Cc1ccco1 (centres undefined) do in these assays?
Sm TGR inh: 20µM; SARS PLpro yeast: inactive

Results for Cc1cc(=O)[nH]c(SCC(=O)N2CCN(C(=O)c3ccco3)CC2)n1 ?
SARS PLpro yeast: inactive

What do the screens show for `O=C(Cn1nnc(-c2ccc(F)cc2)n1)OCC(=O)c1ccccc1`?
Sm TGR inh: 10µM; SARS PLpro yeast: inactive

Results for Cc1ccc(-n2nnc3c(=O)n(CC(=O)NCc4ccco4)cnc32)cc1 ?
Sm TGR inh: inactive; SARS PLpro yeast: inactive

Results for Cc1ccc(CNC(=O)c2ccc(Br)o2)cc1 ?
Sm TGR inh: inactive; SARS PLpro yeast: inactive

How did O=C(OCc1ccc([N+](=O)[O-])cc1)C1CC(=O)N(CCc2ccccc2)C1 (centres undefined) do in these assays?
Sm TGR inh: inactive; SARS PLpro yeast: inactive

Results for CC(=O)C1=C(c2ccccc2)OC(N)=C(C#N)C1c1ccccc1C (centres undefined) ?
Sm TGR inh: inactive; SARS PLpro yeast: inactive

What do the screens show for `Cc1ccc(C)c(C(=O)c2c(N)c(-c3nc(-c4ccc5c(c4)OCO5)cs3)c3ccccn23)c1`?
Sm TGR inh: inactive

What do the screens show for `CCOC(=O)c1cc2c(=O)n3ccccc3nc2n(C(C)C)c1=NC(=O)c1ccco1`?
Sm TGR inh: inactive; SARS PLpro yeast: inactive

What do the screens show for `COc1ccccc1NC(=O)CN1C(=O)C(C)(C)c2ccccc21`?
Sm TGR inh: inactive

What do the screens show for `Cc1ccccc1OCC(=O)N/N=C/c1ccco1`?
Sm TGR inh: inactive; SARS PLpro yeast: inactive

How did CN(C(=O)CSc1nc2ncccc2o1)c1ccc(F)cc1 do in these assays?
Sm TGR inh: inactive

What do the screens show for `Cn1c(O)c(N=NC(=N)N)c2ccccc21`?
Sm TGR inh: inactive; SARS PLpro yeast: inactive
